Source: PubChem BioAssay (NCATS)
Records with an inconclusive call do not appear. Active and inactive are the calls of the source. The call rests on the fitted dose curve; in most records, active means well fitted inhibition curve with a large enough effect; inconclusive means small, poorly fitted or top-dose-only effect; inactive means flat fitted curve, though single readings scatter.

Assay: qHTS for Inhibitors of Plasmodium falciparum (DD2) proliferation (AID 504314);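 further: parasite DNA measured by SYBR Green fluorescence after red cell lysis; plate controls were DMSO vehicle for no effect and artemisinin wells for full effect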
Settings: P. falciparum Dd2 in erythrocytes, SYBR Green growth, 72 h; series mostly up to 1.12 µM; activity, negative = inhibition: at the top concentration
Method in brief: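 Infected RBCs, 0.3% parasitemia, 2.5% Hct; compound 72 h, 37C/5% CO2; lyse + SYBR Green I, RT overnight, dark; read ex485/em535; normalize to DMSO and artemisinin 0.29 uM.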

activity, negative = inhibition, inactive:
Cc1ccc(S(=O)(=O)N[C@@H]2COC(=O)[C@@H](C)COC(=O)CC=C[C@H]2C)cc1 -4.16% [at 6.11 µM], COC/C=C/C1=CC2=CC(=O)C(C)(OC(=O)c3cnc4ccccc4n3)C(=O)C2=CN1c1ccccc1 (centres undefined) -1.3%, CCOC(=O)CN1C(=O)N[C@@H](c2cccs2)C(C(=O)OC)=C1C 1.93%, COc1ccc(C2=CC3=C(Br)C(=O)C(C)(OC(=O)c4ccco4)C(=O)C3=CO2)cc1 (centres undefined) 2.27% [at 6.11 µM], COC(=O)[C@@H]1[C@H](CCc2ccccc2)NC(=O)N(Cc2ccccc2)[C@H]1C -2.8% [at 6.11 µM], CC1(OC(=O)CCc2ccccc2)C(=O)C=C2C=C(c3ccc(C#N)cc3)N(CCN3CCOCC3)C=C2C1=O (centres undefined) -5.5%, COC(=O)C1=C(C)N(Cc2ccccc2)C(=O)N[C@H]1c1ccco1 2.67%, CC(C)CN1C=C2C(=O)C(C)(OC(=O)C3CCCC3)C(=O)C=C2C=C1c1ccsc1 (centres undefined) 3.39%, COC(=O)CCC(=O)OC1(C)C(=O)C2=CN(CC(C)C)C(c3ccc(OC)cc3)=CC2=C(Br)C1=O (centres undefined) -1.93%, COC/C=C/C1=CC2=CC(=O)C(C)(OC(=O)c3cnc4ccccc4n3)C(=O)C2=CN1CCc1c[nH]c2ccccc12 (centres undefined) 1.71%

Potency, inactive:
COC(=O)CCCC1=CC2=C(c3ccccc3)C(=O)C(C)(OC(=O)C3CCCC3)C(=O)C2=CN1CCc1ccccn1 (centres undefined), CCCCc1nc2c(c3c1C[C@H](C)OC3)CN(C(=O)NCc1ccco1)CC2, CC1(OC(=O)C2CCCC2)C(=O)C=C2C=C(c3ccsc3)N(CCCCO)C=C2C1=O (centres undefined), COc1cccc(CC(=O)N2CCc3nc(-c4ccccc4)c4c(c3C2)CO[C@@H](C)C4)c1
